According to PubChem BioAssay AID1159580 (chemical genetic matrix, 2015):
Among all 5,500 compounds or so, about 2,000 (36%) were called active. Roughly 18% stayed inconclusive and do not appear here. No stated cut-off is given here; in the data, active means normalized growth mostly below about 0.91 (no sharp cut-off); inconclusive means no clear call, values can overlap the other calls; inactive means mostly above about 0.92. The list shows a part of the results.

Experiment: chemical genetic growth profiling, strain panel (AID 1159580);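 further: tested at 20 µM; growth read once vehicle control cultures reached saturation at 30 °C; 1 = growth at the plate median or of vehicle wells; lower values mean less growth of the strain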
Settings: S. cerevisiae deletion strains, growth OD

Measured: normalized growth

COc1ccc(-c2coc3cc(OC)cc(OC)c3c2=O)cc1
inactive: locus YAL021C, strain ccr4, active compounds read low 1 | locus YAL026C, strain drs2, active compounds read low 0.985 | locus YAL030W, strain snc1, active compounds read low 0.987 | locus YBL061C, strain skt5, active compounds read low 0.972 | locus YBR009C, strain hhf1, active compounds read low 0.988 | locus YBR023C, strain chs3, active compounds read low 0.97 | locus YBR171W, strain sec66, active compounds read low 0.994 | locus YBR231C, strain swc5, active compounds read low 0.989 | locus YBR279W, strain paf1, active compounds read low 0.993 | locus YCL011C, strain gbp2, active compounds read low 0.979 | locus YCL016C, strain dcc1, active compounds read low 0.997 | locus YCL061C, strain MRC1, active compounds read low 0.989 | locus YCL069W, strain vba3, active compounds read low 0.996 | locus YCR088W, strain abp1, active compounds read low 0.991 | locus YDL005C, strain med2, active compounds read low 1 | locus YDL040C, strain nat1, active compounds read low 0.987 | locus YDR001C, strain nth1, active compounds read low 0.984 | locus YDR069C, strain doa4, active compounds read low 1 | locus YDR137W, strain rgp1, active compounds read low 0.974 | locus YDR159W, strain sac3, active compounds read low 0.987 | locus YDR195W, strain ref2 1.04 | locus YDR297W, strain sur2, active compounds read low 0.983 | locus YDR334W, strain swr1, active compounds read low 1 | locus YDR335W, strain msn5, active compounds read low 0.997 | locus YDR392W, strain spt3, active compounds read low 0.843 | locus YEL003W, strain gim4, active compounds read low 0.987 | locus YEL037C, strain rad23, active compounds read low 0.988 | locus YEL061C, strain CIN8 (second series), active compounds read low 0.99 | locus YER015W, strain faa2, active compounds read low 0.99 | locus YER016W, strain bim1, active compounds read low 0.99 | locus YER111C, strain swi4, active compounds read low 0.991 | locus YER155C, strain BEM2 (second series), active compounds read low 0.946 | locus YFR010W, strain ubp6, active compounds read low 1 | locus YGL167C, strain pmr1, active compounds read low 0.982 | locus YGL173C, strain kem1, active compounds read low 0.98 | locus YGL227W, strain vid30, active compounds read low 0.992 | locus YGL240W, strain doc1, active compounds read low 0.982 | locus YGL253W, strain hxk2, active compounds read low 0.995 | locus YHR013C, strain ard1, active compounds read low 0.96 | locus YHR027C, strain rpn1, active compounds read low 0.994 | locus YHR142W, strain chs7, active compounds read low 0.93 | locus YJL092W, strain hpr5, active compounds read low 0.991 | locus YJL095W, strain BCK1 (second series), active compounds read low 1.01 | locus YJL115W, strain asf1, active compounds read low 0.996 | locus YJL129C, strain trk1, active compounds read low 0.969 | locus YJL154C, strain vps35, active compounds read low 0.998 | locus YJL164C, strain tpk1, active compounds read low 0.981 | locus YJL166W, strain qcr8, active compounds read low 0.986 | locus YJL187C, strain SWE1, active compounds read low 0.988 | locus YKL160W, strain elf1, active compounds read low 0.986 | locus YKR026C, strain gcn3, active compounds read low 0.988 | locus YKR091W, strain srl3, active compounds read low 0.989 | locus YLL001W, strain dnm1, active compounds read low 0.976 | locus YLL026W, active compounds read low 0.987 | locus YLL041C, strain sdh2, active compounds read low 0.991 | locus YLR027C, strain aat2, active compounds read low 0.998 | locus YLR221C, strain rsa3, active compounds read low 0.978 | locus YLR258W, strain gsy2, active compounds read low 0.987 | locus YLR262C, strain YPT6 (second series), active compounds read low 0.968 | locus YLR320W, strain mms22, active compounds read low 0.971 | locus YLR342W, strain FKS1, active compounds read low 0.994 | locus YLR357W, strain rsc2, active compounds read low 0.988 | locus YLR370C, strain arc18, active compounds read low 0.992 | locus YLR384C, strain iki3, active compounds read low 0.987 | locus YML120C, strain ndi1, active compounds read low 0.989 | locus YMR058W, strain fet3, active compounds read low 0.987 | locus YMR125W, strain sto1, active compounds read low 1.01 | locus YMR129W, active compounds read low 0.987 | locus YMR205C, strain PFK2, active compounds read low 0.959 | locus YMR231W, strain pep5, active compounds read low 0.977 | locus YNL071W, strain lat1, active compounds read low 0.988 | locus YNL209W, strain ssb2, active compounds read low 0.995 | locus YNL248C, strain rpa49, active compounds read low 0.999 | locus YNL322C, strain KRE1 (second series), active compounds read low 0.994 | locus YNR049C, strain mso1, active compounds read low 1 | locus YOR001W, strain rrp6, active compounds read low 1.01 | locus YOR070C, strain gyp1, active compounds read low 1.01 | locus YOR080W, strain dia2, active compounds read low 1 | locus YOR083W, strain WHI5, active compounds read low 0.984 | locus YOR106W, strain vam3, active compounds read low 0.974 | locus YOR265W, strain rbl2, active compounds read low 0.984 | locus YOR270C, strain vph1, active compounds read low 0.885 | locus YOR290C, strain snf2, active compounds read low 0.948 | locus YPL051W, strain arl3, active compounds read low 0.972 | locus YPL078C, strain atp4, active compounds read low 0.975 | locus YPL106C, strain sse1, active compounds read low 0.964 | locus YPL240C, strain hsp82, active compounds read low 0.984
